Only some compounds are listed: those with a hit (about 7.1% of all), similar ones and a draw of the others.
LASV entry inh = qHTS for Inhibitors of binding or entry into cells for Lassa Virus; Lassa virus pseudotyped entry inhibition, cell-based qHTS; Potency, µM (doses to about 49.2 µM), inactives show top-dose activity change, negative = inhibition, most hits filed as inhibitors; 18,000 tested, 4.1% active
MARV entry inh = qHTS for Inhibitors of binding or entry into cells for Marburg Virus | Potency, µM (doses to about 49.2 µM), for the others: at the highest dose activity change, negative = inhibition, hits mostly inhibitors | 18,000 tested, 6.5% active | Marburg virus pseudotype entry/binding inhibition, cell-based
* = called active by the depositor; ? = inconclusive; . = no result given; ! = repeats disagree; [ ] = another dose, or the depositor's remark. The call rests on the fitted dose curve; tested in HEK293 cells. On the % scale 0 is the no-effect control and ±100 the full control effect; potency means the concentration at half of the fitted maximal effect.

SMILES	LASV entry inh	MARV entry inh
CC(O)C(C)OC(=O)[C@@H]1C[C@@H]2c3cccc4c3c(cn4C(C)C)C[C@H]2N(C)C1 (some centres undefined)	?	13%
CC(C)c1c(C(=O)NCC2(N3CCOCC3)CCCC2)cnn1-c1nccc(-c2cccs2)n1	-1%	12%
CCCCc1oc2ccccc2c1C(=O)c1cc(I)c(OCCN(CC)CC)c(I)c1	.	20µM*
COc1ccc2c(c1)O[C@@H](c1ccc3c(c1)OCO3)[C@H](OC(=O)NS(=O)(=O)c1ccc(F)cc1)C2=O	0%	19%
CC(=O)NCCCCCC(=O)O	17%	10%
CCN(CC)CCO[C@H]1CC[C@@]2(C)C(=CC[C@@H]3[C@@H]2CC[C@]2(C)C(=O)CC[C@@H]32)C1	9%	-7%
C[C@@H](Cc1ccccc1)Nc1ncnc2c1ncn2[C@@H]1O[C@H](CO)[C@@H](O)[C@H]1O	3%	48%
CCN(CC)CCOc1ccc2c(c1)C(=O)c1cc(OCCN(CC)CC)ccc1-2	?	6.3µM*
Cc1nnc(-c2ccc(C)c(-c3ccc(C(=O)NCc4ccc(Cl)cc4)cc3)c2)o1	.	2.8µM*
COc1cc([C@@H]2c3cc4c(cc3[C@@H](O[C@@H]3O[C@@H]5CO[C@@H](C)O[C@H]5[C@H](O)[C@H]3O)[C@H]3COC(=O)[C@H]23)OCO4)cc(OC)c1O	1.1µM*	?
CCOC(=O)CN1C(=O)NC(c2cccc(F)c2)C(C(=O)OC)=C1C (centres undefined)	-16%[8.59 µM]	-24%[8.59 µM]
CC(C)C[C@H]1COc2cc(Br)ccc2S(=O)(=O)N1Cc1ccc(F)cc1F	2%	-20%
COc1cc(CC(C)N)c(OC)cc1Br (centres undefined)	?	18µM*
C/C=C(/C)C(=O)O[C@H]1C(C)=C2[C@H]([C@@H]1OC(=O)CCCCCCC)[C@@](C)(OC(C)=O)C[C@H](OC(=O)CCC)[C@@]1(O)[C@H]2OC(=O)[C@@]1(C)O	45µM*	22µM*
COc1ccc(CN2CCOc3ccc(CN4CCN(CCO)CC4)cc3C2)c2ccccc12	?	11µM*
COC(=O)[C@H]1[C@H]2C[C@@H]3c4[nH]c5cc(OC)ccc5c4CCN3C[C@H]2C[C@@H](OC(=O)/C=C/c2cc(OC)c(OC)c(OC)c2)[C@@H]1OC	-28%[17.8 µM]	10µM*
CC(=O)c1ccc(F)c(-c2cc(C)cc3c2OC(CNC(=O)Cn2nc(C)nc2C)C3)c1 (centres undefined)	0%	-9%
CN(C)CCCN1c2ccccc2CCc2ccc(Cl)cc21	11µM*!	8.9µM*
CC(n1cc(C[C@H](N)C(=O)O)c2ccccc21)n1cc(C[C@H](N)C(=O)O)c2ccccc21	-16%	-23%
Cn1cc(C(=O)[C@@H]2CCc3nc[nH]c3C2)c2ccccc21	0%	-1%
C[C@@H]1CCC2[C@](C)(CO)C(O)CC[C@@]2(C)[C@@]12CC[C@](CO)(CCO)O2 (some centres undefined)	-2%	12%
COc1cc(OC)c2nc(-c3cc4c(c(OC)c3)OCCN(C(=O)CC3NC(=O)c5ccccc53)C4)cc(C)c2c1 (centres undefined)	-35%	-4%
CO[C@H]1[C@H](NC(=O)c2ccsc2)c2ccccc2C12CCN(Cc1ccc3c(c1)OCO3)CC2	-29%	?
C=CC(=O)Nc1cc2c(Nc3ccc(F)c(Cl)c3)ncnc2cc1OCCCN1CCOCC1	?	7.1µM*
CN1CC[C@@H]2CN3CCc4cccc(c43)[C@H]2C1	-6%	?
SMILES	LASV entry inh	MARV entry inh
CC(C)(C)NCC(O)c1cc(O)cc(O)c1 (centres undefined)	-2%	1%
COc1ccc(-c2ccnc(-n3ncc(C(=O)NCc4cccnc4)c3C3CC3)n2)cc1F	?	-4%
Cc1cccc(CNc2ccnc(-c3ccoc3)n2)c1	9%	13%
COc1cccc(/C=C/C(=O)O)c1C(C)C	-1%	7%
CN(C)c1ccc(-c2nccc(NCCN3CCOCC3)n2)cc1	?	-4%
C[C@@](N)(C(=O)O)c1ccc(S(=O)(=O)O)cc1	4%	11%
CN(C)CCOc1ccccc1Cc1ccccc1	10%	?
OCCN1CCN(CCCN2c3ccccc3Sc3ccc(C(F)(F)F)cc32)CC1	16µM*!	7.1µM*
Fc1ccc([C@H]2CCNCC2COc2ccc3c(c2)OCO3)cc1 (some centres undefined)	-14%	10µM*
CCN(CC)CCCC(C)Nc1c2ccc(Cl)cc2nc2ccc(OC)cc12 (centres undefined)	?	1.1µM*
CC[C@@H]1C(c2ccccc2)=NN(c2ccccc2)[C@H]1C(=O)N1CCOC1=O	-20%	3%
COc1nn(CSP(=S)(OC)OC)c(=O)s1	?	-7%[107 µM]
C[C@H]1CCC/C=C/C2C[C@H](O)C[C@H]2[C@H](O)/C=C/C(=O)O1 (some centres undefined)	0.63µM*!	0.63µM*
CCCCC/C=C\C/C=C\C/C=C\C/C=C\CCCC(=O)NCc1ccoc1	-7%	-5%
Cc1ccc(C(=O)Nc2ccc(S(=O)(=O)O)c3cc(S(=O)(=O)O)cc(S(=O)(=O)O)c23)cc1NC(=O)c1cccc(NC(=O)Nc2cccc(C(=O)Nc3cc(C(=O)Nc4ccc(S(=O)(=O)O)c5cc(S(=O)(=O)O)cc(S(=O)(=O)O)c45)ccc3C)c2)c1	-23%	3.1µM*!
CC(=O)C1CCC2C3CCC4=CC(=O)CC[C@@]4(C)C3CC[C@]12C (some centres undefined)	9%	22µM*
CC12CCC3C(CC3(C)C)C(C)(CCC1=O)O2 (centres undefined)	-1%	8%
CC[C@H]1CN2CC[C@@H]1C[C@H]2[C@@H](O)c1ccnc2ccc(OC)cc12	4%[17.8 µM]	?
CC[C@]1(c2ncc[nH]2)Cc2ccccc2O1	4%	-18%
O=C(OCc1cn([C@@H]2CN(C(=O)C3CCCCC3)[C@@H](c3ccc(Cl)cc3)C[C@@H]2O)nn1)c1ccccc1	14%	?
O=C(O)[C@@H](O)[C@H](O)[C@H](O)[C@@H](O)C(=O)O	-19%	5%
N[C@@]1(C(=O)O)CN[C@H](C(=O)O)C1	-5%	-3%
C(=C\c1ccccc1)/CN1CCN(C(c2ccccc2)c2ccccc2)CC1	-25%[17.8 µM]	-11%[17.8 µM]
CC1CN(CCC(=O)NCc2ccc3ncccc3c2)Cc2cc(Cl)ccc2O1 (centres undefined)	7%	-12%
Oc1ccc(Cl)cc1Sc1cc(Cl)ccc1O	13µM*	?
N[C@H](Cc1cc(I)c(Oc2ccc(O)c(I)c2)c(I)c1)C(=O)O	-11%[17.8 µM]	6%[17.8 µM]
COC(=O)c1cn([C@H]2C[C@@H](C(=O)N3CCCCCC3)N(Cc3ccsc3)C2)nn1	0%	-15%
CC(C)N1CCN(c2ccc(C(=O)c3c(-c4ccc(O)cc4)sc4cc(O)ccc34)cc2)CC1	?	5µM*
C#CCOCC#CC[C@@]1(C(=O)OC)C=C[C@@H](C)[C@H](c2ccccc2Br)N1C(=O)C(F)(F)F	.	-23%[8.59 µM]

High-throughput results as filed in PubChem.
